Source: PubChem
A selection: hits, their analogues and other compounds. The true share with any hit is near 3.4%.
miR122 inh: blocks miR-122 activity in Huh7 sensor cells; Huh7 miR-122 Renilla luciferase sensor, 48 h; neutral wells = 0, positive control = 100; activation (reporter increase), % at 12.5 µM; 340,000 tested, 0.3% active;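 active = mean replicate activation score at least 90 and every replicate individually at or above 90; inconclusive = only one of the two criteria met; inactive = neither criterion met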;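 also: higher luciferase means less miR-122 activity so hits act as miR-122 inhibitors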
esBAF inh: inhibitors of esBAF chromatin remodeling in mouse ES cells; Bmi1-luciferase knock-in reporter, 24 h; 100% = twice the neutral-well signal; reporter increase, % at 12.5 µM; 350,000 tested, 2% active; in the data active = activation above about 40%; inconclusive = no clear call, values can overlap the other calls;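 also: a rise in the Bmi1 reporter signal indicates esBAF inhibition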
MITF TRPM1 HTS: increases MITF-driven TRPM1 promoter luciferase signal; SK-MEL-5 TRPM1-promoter luciferase, 24 h; % of positive control, neutral wells = 0; activation, % at 12.5 µM; 300,000 tested, 0.75% active; AID 588334;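 active = mean activation of at least 80% with every replicate also reaching 80%; inconclusive = mean reaches 80% but some replicate falls short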
Env fusion inh: blocks HIV Env-driven cell-cell fusion. inhibition, % at 12.3 µM. HeLa-JRFL Env/CEM21 cell fusion, luciferase. AID 651610. 360,000 tested, 1.1% active;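 active = mean replicate inhibition score of at least 50 and every replicate individually at or above 50; inconclusive = only one of the two criteria met; inactive = mean below 50 and not all replicates reaching 50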
Wnt bcat act: activates Wnt/beta-catenin signaling in a reporter cell assay. activator, plate reader. activation, % at 9.35 µM. 300,000 tested, 1.2% active. AID 743398; in the data active = activation above about 30%, passing the limit was not always enough; inconclusive = no clear call, values can overlap the other calls
Numbers stand for hits; n = inactive; u = inconclusive; x = not tested or not shown; [ ] = another dose, or the depositor's remark.

SMILES	miR122 inh	esBAF inh	MITF TRPM1 HTS	Env fusion inh	Wnt bcat act
CCCn1c(=S)[nH]c2cc(C(=O)N3CCc4ccccc43)ccc2c1=O	n	n	n	n	n
O=C(Nc1nccs1)c1csc2c1CCCC2	n	62.9	n	x	x
Nc1nc2ccccc2n1C(=O)c1ccco1	x	x	n	n	37
CCNc1nc(SCC(=O)Nc2ccc(Cl)c(Cl)c2)nc(N(C)C)n1	n	n	n	n	n
c1ccc(C2=NN(c3ccccc3)CC2)cc1	n	45.5	87.9	n	50.3
COc1ccc(NC(=O)O[C@@H](c2ccc(OC)c(O)c2)[C@H](CCO)OC)cc1	x	x	x	n	x
Fc1ccccc1-c1nc(-c2ccccc2)no1	n	n	n	n	46
O=C(C[C@@H]1C[C@H]2c3cc(NC(=O)C4CCC4)ccc3O[C@H]2[C@H](CO)O1)NCc1cccnc1	n	n	x	n	x
O=C1CSc2ccc(C(=O)NCCC3=CCCCC3)cc2N1	n	50.4	n	n	n
CCC(Sc1nc2ccsc2c(=O)n1-c1ccc(Cl)c(C)c1)C(=O)NCc1ccco1 (centres undefined)	n	x	n	65	x
O=C(Nc1ccc(N2CCOCC2)nc1)c1ccccc1Cl	n	45	n	n	n
Cc1ccc(C(=O)Nc2cccnc2)cc1C	n	46	x	n	n
O=[N+]([O-])c1ccc(O)c(C=Nc2ccc3c(c2)OCO3)c1	n	41	n	n	34
Cc1cccc(NC(=O)Nc2ccc3c(c2)C(=O)N(C)[C@H]2CC[C@H](CC(=O)NCc4ccccc4Cl)O[C@@H]2CO3)c1	n	n	x	n	x
COc1ccc([N+](=O)[O-])c(C=CC(=O)c2ccccn2)c1	x	x	x	n	n
C/C(=N/NC(=O)c1ccccn1)c1c[nH]c2ccccc12	n	55	n	n	n
Cn1cccc1C(=O)NCCc1ccc(Cl)cc1	x	57	114	n	n
C[C@H]1CN([C@@H](C)CO)C(=O)c2cc(C#CCN(C)C)cnc2O[C@H]1CN(C)C(=O)Nc1ccccc1F	n	n	x	n	x
CCOC(=O)c1ccc(N2Cc3ccccc3C2=NC(=O)c2ccncc2)cc1	x	x	102	n	46
O=C(CSc1nnc(-c2cccc(Br)c2)o1)N1CCNC1=O	n	62	88	x	n
CSc1ccccc1C(=O)Nc1ccc2c(c1)CCC2	n	u	n	n	30
O=C(NCCO)c1cccc(Cl)c1	n	n	x	n	x
CCOC(=O)N1CCC2(CC1)C(C#N)=C(N)Oc1n[nH]c(CSc3ccc(C)cc3)c12	n	n	x	n	69.8
C[C@H]1CN([C@@H](C)CO)C(=O)c2cccc(NC(=O)Nc3ccc(C(F)(F)F)cc3)c2O[C@@H]1CN(C)C(=O)Nc1ccc2c(c1)OCO2	n	n	x	n	x
C[C@H](CO)N1C[C@H](C)[C@@H](CN(C)C(=O)Nc2ccc3c(c2)OCO3)Oc2c(NC(=O)C3CCOCC3)cccc2C1=O	n	n	x	n	x
SMILES	miR122 inh	esBAF inh	MITF TRPM1 HTS	Env fusion inh	Wnt bcat act
CC(C)NC(=O)N(C)C[C@@H]1Oc2ncc(-c3ccccc3F)cc2C(=O)N([C@@H](C)CO)C[C@H]1C	n	n	x	n	x
CS(=O)(=O)NCCCNc1ccc(C(F)(F)F)cc1[N+](=O)[O-]	n	n	n	n	n
CO[C@H]1CN(C)C(=O)c2cc(NS(=O)(=O)c3ccccc3Cl)ccc2OC[C@H](C)NC[C@H]1C	n	n	x	n	x
O=C(C[C@H]1CC[C@@H](NC(=O)c2ccncc2)[C@H](CO)O1)NCC1CC1	x	n	x	n	x
COc1ccc(-c2noc(-c3ccccc3F)n2)cc1	n	n	n	n	n
O=C(C[C@H]1CC[C@H]2[C@@H](COC[C@H](O)CN2C(=O)c2ccccc2)O1)N1CCOCC1	n	n	x	n	x
COc1cc(C2C3=C(COC3=O)Oc3cc4c(cc32)OCO4)cc(OC)c1OC(C)=O (centres undefined)	101	x	n	n	n
Cc1ccc(C)c(NC(=O)C2(C)CCN2C(=O)C(C)C)c1 (centres undefined)	n	n	x	n	n
Cc1cccc(C)c1NC(=O)C1C(c2ccccc2)=Nc2ccccc2N1C(=O)c1cnccn1 (centres undefined)	x	x	x	64.1	n
Oc1nc(Nc2ccc(F)cc2)sc1/C=C1\C=Nc2ccccc21	x	x	n	n	n
O=C1c2cccc(NCCNCCO)c2C(=O)c2cccc(NCCNCCO)c21	x	x	n	59	n
Cc1nn(-c2ccc(Br)cc2)c(=O)c2ccccc12	x	n	n	n	41.8
CC1CCN(c2ccc(-c3cccc(NC(=O)C(F)(F)F)c3)nn2)CC1	n	n	n	80	n
Cn1nnc(NC(=S)NC(=O)c2ccc(-c3ccc(Br)cc3)o2)n1	n	x	n	n	48.6
CCC(C)c1ccc(O)c(NC(=O)c2cccnc2)c1 (centres undefined)	n	n	n	x	x
O=C(c1ccccn1)c1ccc2ccccc2n1	n	x	x	n	44
CC1CCc2sc(NC(=S)NC(=O)c3ccccc3)c(C#N)c2C1 (centres undefined)	n	58	n	n	n
CC(=O)Nc1cc2c(cc1Br)-c1ccccc1C2	n	56	n	n	n
C/C(=N\NC(=O)c1ccc(Br)cc1)c1ccccc1	n	46.6	n	x	x
